Experimental findings from ChEMBL document CHEMBL4513216, “Probing the Open Global Health Chemical Diversity Library for Multistage-Active Starting Points for Next-Generation Antimalarials” (ACS Infect Dis, 2020) are described below.

In all, about 69,000 compounds went through this assay and about 8,600 (12%) showed an effect of 50% or more. Only a selection was taken, and strong results are over-represented in it overall.

This assay deals with Plasmodium berghei. The experiment in a line: Screen against P. berghei liver stage (PbLuc), transformed with Luciferase, at 10uM. Format: functional, HepG2. Particulars: tested at 10 uM.
Turning to `CN(Cc1ccco1)C[C@H]1OC[C@@H]2CCN(Cc3ccncc3)C[C@@H]21`, the INHIBITION came to -46.8%.
Consider `CCCN(Cc1nccn1C)C(=O)c1cc(C)nc(C)n1`, for which the INHIBITION is listed as 42.1%.
Under `Cc1cccc(CN2CCCn3c(nnc3CN3CCCC3=O)C2)n1` stands 24.8%; under `Cc1ccoc1C(=O)N1CCC(n2cc(CO)nn2)CC1`, -37.8%.
Under `CCc1cc(N(C)Cc2nonc2C)nc(N(C)C)n1` stands 31.7%; under `CCC[C@H]1CN(S(=O)(=O)c2c(C)noc2C)C[C@@H]1N`, -28.9%.
On to `C=CNC(=O)c1nnc2ccc(N3CCOCC3)cc2n1`, for which the INHIBITION was determined as 11%.
In the case of `CCc1nccn1CCC(=O)N1CCCC1c1ccc(F)cc1` (stereo unspecified) it was 29.4%; in that of `CCn1cc(CN2CCCC(c3[nH]ncc3S(C)(=O)=O)C2)cn1` (stereo unspecified), 57.2%; in that of `O=C(NCC(Cc1cccc(F)c1)N1CCCC1=O)C1CCCC1` (stereo unspecified), 0.923%.
Under `CN(C)C(=O)COCc1cncc2c1CCN(C1CCOCC1)C2` stands 4.68%.
Under `CN1CCN(Cc2cn3c(n2)CN(C(=O)c2cccn2C)CC3)CC1` stands 54.7%.
`CNC(=O)c1cccc(CN2CCN(C3=NCC(C)(C)S3)CC2)c1`: the INHIBITION was 28.7%.
In the case of `COc1cccc2c1OCC(NC(=O)NCCC(N)=O)C2` (stereo unspecified) it was 15.1%; in that of `Cc1noc(C(C)C)c1C(=O)NS(=O)(=O)c1ccc(Cl)cc1`, -28.4%.
In the case of `N#CCCn1cnc2c(Br)cc(Br)cc2c1=O` it was 44.2%; in that of `COc1cccc([C@@]2(O)CC[C@@H]3CN(C(=O)c4c[nH]nc4C)C[C@@H]32)c1`, 15.15%; in that of `COc1ccc(C(C)NCc2c[nH]nc2C)cc1OC` (stereo unspecified), -43%.
Under `COCC1CN(C(=O)COc2ccccc2C)Cc2ncn(C)c21` (stereo unspecified) stands -9.42%; under `COCCC(=O)N1CC[C@@H](N2CCOCC2)[C@@H]1Cc1ccccc1`, 38.1%.
On to `CN(C)c1cc(CNC(=O)c2cccnc2O)ccn1`, for which the INHIBITION came to 9.64%.
Under `CN1CCN(S(=O)(=O)c2ccc(C(=O)N3CC[C@@H](O)C3)cc2)CC1=O` stands 1.41%; under `CCOC(=O)CCC(=O)NC(C)c1ccc(NC(=O)CC)cc1` (stereo unspecified), 37.1%; under `CCn1nc(C)c2ncnc(N(C)Cc3ccco3)c21`, 52.4%.
Under `CC1(C)[C@@H]2CC=C(CN3CCCn4nc(CNS(C)(=O)=O)cc4C3)[C@H]1C2` stands 25.7%.
Under `CN(Cc1cccc(O)c1)C(=O)Nc1cccnc1N1CCCC1` stands 33.3%; under `CCCS(=O)(=O)N1CCOCC2(CCN(c3ccccn3)C2)C1` (stereo unspecified), 20.5%; under `OC1CCN(c2ccc(CNc3nc4ccccc4o3)cc2F)CC1`, -37.7%.
For `COCCCSc1ccc(NC(=O)Nc2cn[nH]c2)cc1`, the INHIBITION was 41.2%.
Under `CS(=O)(=O)NCc1cc(=O)n2c(n1)CN(CC1CC1)CCC2` stands 37.6%; under `Cc1nccn1CCC1CCN(C2CCC3(CCNCC3)CC2)CC1`, 12.1%.
In the case of `CN(C)c1cc(CNC(=O)C2COc3ccccc3O2)ccn1` (stereo unspecified), the INHIBITION was 2.45%.
Take `CC(C)CN1CCc2[nH]cnc2C12CCN(C(=O)c1cc[nH]n1)CC2`: the INHIBITION was 48.5%.
Take `COCCOc1ccc(NC(=O)N(C)Cc2ccsc2)cn1`: the INHIBITION was 31.8%.
In the case of `CCCc1cc(CNC2CCN(c3cc(C(C)C)nc(C)n3)CC2)on1`, the INHIBITION was determined as 61.3%.
Under `Cc1nccn1C1CCCN(C(=O)c2cc(Cl)c3c(c2)OCO3)C1` (stereo unspecified) stands -15.5%; under `Cc1nn(C)c(N(C)C)c1CNCc1cccnc1-n1cncn1`, 26.1%; under `CC(C)C(=O)N1Cc2ccccc2CC2(CCCCN2C)C1` (stereo unspecified), 53.2%.
As for `Cc1ccc(C(=O)N2CCC(n3cc(CO)nn3)CC2)cn1`, the INHIBITION is on record as 55.9%.
Under `c1csc(-c2noc(C3CCCOC3)n2)c1` (stereo unspecified) stands -31%; under `O=C(NC1CC1)[C@@H]1CCO[C@@H]2CCN(Cc3ccco3)C[C@H]21`, 18.3%.
Under `Cc1cc(CN2Cc3ccccc3CC2c2nnc(C)o2)on1` (stereo unspecified) stands -8.3%; under `CCN(CC)C(CNS(=O)(=O)c1ccc(C(C)=O)cc1)c1ccco1` (stereo unspecified), 26.4%.
Regarding `CC(=O)c1cnc(N(C)Cc2cc(C)cc(C)n2)nc1C`, the INHIBITION is on record as 28.5%.
In the case of `CN(Cc1ccccc1)CC(O)Cn1cnc2ccsc2c1=O` (stereo unspecified) it was 56.6%; in that of `COC(=O)CC1CCN(C(=O)c2ccc(C)cc2)CC1`, 28.7%.
Under `CC(=O)Nc1ccc(C(=O)N(C)Cc2ccc(F)cc2F)s1` stands 56%; under `CCS(=O)(=O)CCNC(=O)c1cc2n(n1)CCCO2`, -16.3%; under `Cc1cc(C)n(-c2nc(C(=O)NCCN3CCC(C)CC3)cs2)n1`, 61%.
Under `N#Cc1ccccc1OCCN1CCCCC1Cn1cncn1` (stereo unspecified) stands 6.56%; under `c1ccc(N2CCC(NCCc3ccc(-n4cccn4)cc3)CC2)nc1`, -15.3%; under `COCCNC(=O)c1cc(S(=O)(=O)N2CCCCC2)cs1`, -4.86%.
As to `COc1ccccc1C(C)(C)NC(=O)Nc1ccc(F)c(C(N)=O)c1`, the INHIBITION amounted to -16.9%.
In the case of `CCCc1cncnc1N1CCC2(CCC(=O)N(CCCO)C2)CC1` it was -43.8%.
In the case of `O=C(Nc1ccc(F)cc1)N1CCC2(CCC(=O)N(C3CC3)C2)CC1`, the INHIBITION worked out at 31.6%.
For the molecule `CSCc1ccc(CNCCN2CCOCC2)o1`, the INHIBITION came out at 15.6%.
